{
  "source": "the supplement of paper PMC12067093",
  "about": "“Discovery and optimisation of a covalent ligand for TRIM25 and its application to targeted protein ubiquitination” (Chemical Science, 2025)",
  "assay_in_all_cases": "probe-labelled cysteine peptide fold change vs DMSO (competition) (log2 fold change); higher = less target engagement (more negative = stronger competition)",
  "conditions_in_all_cases": "THP-1, incubation time: 4 h",
  "key": {"[1]": {"biological_target": "A6NIZ1_A6NIZ1_118_VKDTDDVPMILVGNKCDLEDERVVGK<|>RAP1B_P61224_118_VKDTDDVPMILVGNKCDLEDERVVGK (UniProt P61224+A6NIZ1)"}, "[2]": {"biological_target": "A6NNZ2_A6NNZ2_303_NMMAACDPR<|>TUBB4A_P04350_303_NMMAACDPR<|>TUBB_P07437_303_NMMAACDPR<|>TUBB4B_P68371_303_NMMAACDPR<|>TUBB3_Q13509_303_NMMAACDPR<|>TUBB2A_Q3ZCM7_303_NMMAACDPR<|>TUBB8_Q9BUF5_303_NMMAACDPR<|>TUBB6_Q9BVA1_303_NMMAACDPR (UniProt Q9BVA1+Q3ZCM7+Q13509+P68371+P07437+P04350+Q9BUF5+A6NNZ2)"}, "[3]": {"biological_target": "ABCC1_P33527_1047_CLHVDLLHSILR (UniProt P33527)", "sequence (P33527 whole entry, looked up)": "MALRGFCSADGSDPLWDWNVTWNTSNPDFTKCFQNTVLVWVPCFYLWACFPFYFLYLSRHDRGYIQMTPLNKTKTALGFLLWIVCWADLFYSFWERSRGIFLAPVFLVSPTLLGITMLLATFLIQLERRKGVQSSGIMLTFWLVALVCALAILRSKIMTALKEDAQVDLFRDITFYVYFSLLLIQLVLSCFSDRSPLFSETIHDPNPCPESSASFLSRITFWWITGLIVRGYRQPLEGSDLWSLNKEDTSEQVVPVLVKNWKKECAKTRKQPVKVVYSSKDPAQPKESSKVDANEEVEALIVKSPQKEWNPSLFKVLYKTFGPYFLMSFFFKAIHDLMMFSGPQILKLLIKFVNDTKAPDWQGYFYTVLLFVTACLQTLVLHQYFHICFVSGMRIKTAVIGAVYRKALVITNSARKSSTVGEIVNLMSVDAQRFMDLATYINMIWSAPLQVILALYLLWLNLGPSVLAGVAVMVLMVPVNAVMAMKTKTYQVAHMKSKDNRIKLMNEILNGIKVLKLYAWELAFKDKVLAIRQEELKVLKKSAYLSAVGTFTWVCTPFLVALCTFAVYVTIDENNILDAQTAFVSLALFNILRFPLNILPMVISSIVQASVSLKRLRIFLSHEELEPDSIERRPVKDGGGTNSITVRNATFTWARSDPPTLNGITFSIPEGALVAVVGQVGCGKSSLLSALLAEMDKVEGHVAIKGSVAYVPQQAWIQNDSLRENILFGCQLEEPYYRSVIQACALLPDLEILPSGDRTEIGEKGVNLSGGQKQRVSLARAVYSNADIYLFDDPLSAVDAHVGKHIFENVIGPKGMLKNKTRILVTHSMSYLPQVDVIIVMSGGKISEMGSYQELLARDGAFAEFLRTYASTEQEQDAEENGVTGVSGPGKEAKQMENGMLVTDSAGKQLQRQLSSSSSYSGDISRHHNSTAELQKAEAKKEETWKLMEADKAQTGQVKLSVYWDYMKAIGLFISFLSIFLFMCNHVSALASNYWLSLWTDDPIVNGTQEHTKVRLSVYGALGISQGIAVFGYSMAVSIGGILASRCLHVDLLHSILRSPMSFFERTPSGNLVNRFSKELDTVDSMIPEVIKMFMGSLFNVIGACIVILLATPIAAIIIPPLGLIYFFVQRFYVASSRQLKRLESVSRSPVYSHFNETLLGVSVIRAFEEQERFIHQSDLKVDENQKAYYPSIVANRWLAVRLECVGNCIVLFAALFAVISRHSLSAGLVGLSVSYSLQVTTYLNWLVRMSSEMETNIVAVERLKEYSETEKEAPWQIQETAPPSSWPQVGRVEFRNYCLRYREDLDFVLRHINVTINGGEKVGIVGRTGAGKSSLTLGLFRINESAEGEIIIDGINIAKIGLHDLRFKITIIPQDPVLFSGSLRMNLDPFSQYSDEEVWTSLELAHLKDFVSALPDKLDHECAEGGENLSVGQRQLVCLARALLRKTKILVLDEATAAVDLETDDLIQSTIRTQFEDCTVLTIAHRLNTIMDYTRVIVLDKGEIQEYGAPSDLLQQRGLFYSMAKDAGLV"}, "[4]": {"biological_target": "ABCF2_Q9UG63_586_LIQQVAQEIWVCEK (UniProt Q9UG63)"}, "[5]": {"biological_target": "ABHD10_Q9NUJ1_229_EAEHHCLLHSPIPVNCPIR (UniProt Q9NUJ1)"}, "[6]": {"biological_target": "ABHD15_Q6UXT9_323_EFEEALFCHTK (UniProt Q6UXT9)"}, "[7]": {"biological_target": "ABHD16A_O95870_544_HLHNFEATHCTPLPAQNFQMPWHL (UniProt O95870)"}, "[8]": {"biological_target": "ABHD17B_Q5VST6_250_CQRPVEPLWVEGAGHNDVELYGQYLER (UniProt Q5VST6)", "sequence (Q5VST6 whole entry, looked up)": "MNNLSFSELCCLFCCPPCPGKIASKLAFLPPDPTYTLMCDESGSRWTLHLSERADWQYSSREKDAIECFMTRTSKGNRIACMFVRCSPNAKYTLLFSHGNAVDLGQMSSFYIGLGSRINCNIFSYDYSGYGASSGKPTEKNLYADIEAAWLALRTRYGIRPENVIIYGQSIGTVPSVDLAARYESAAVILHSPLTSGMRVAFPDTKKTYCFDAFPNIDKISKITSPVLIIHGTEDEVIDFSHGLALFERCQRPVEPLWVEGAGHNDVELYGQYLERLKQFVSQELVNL"}, "[9]": {"biological_target": "ACAA1_P09110_123_QCSSGLQAVASIAGGIR (UniProt P09110)", "sequence (P09110 whole entry, looked up)": "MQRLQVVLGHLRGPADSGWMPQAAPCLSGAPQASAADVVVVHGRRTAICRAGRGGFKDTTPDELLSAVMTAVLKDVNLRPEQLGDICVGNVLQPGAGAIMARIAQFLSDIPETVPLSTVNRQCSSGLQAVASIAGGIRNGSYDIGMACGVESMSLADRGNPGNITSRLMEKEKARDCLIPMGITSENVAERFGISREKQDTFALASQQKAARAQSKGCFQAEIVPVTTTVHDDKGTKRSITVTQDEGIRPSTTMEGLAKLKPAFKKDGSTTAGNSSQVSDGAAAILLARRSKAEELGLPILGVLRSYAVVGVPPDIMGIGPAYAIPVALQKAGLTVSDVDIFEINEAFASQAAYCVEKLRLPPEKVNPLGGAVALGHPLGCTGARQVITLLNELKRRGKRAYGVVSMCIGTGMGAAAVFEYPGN"}, "[10]": {"biological_target": "ACAA1_P09110_177_ARDCLIPMGITSENVAER (UniProt P09110)", "sequence (P09110 whole entry, looked up)": "as above"}, "[11]": {"biological_target": "ACAA2_P42765_116_EAEVVLCGGTESMSQAPYCVR (UniProt P42765)", "sequence (P42765 whole entry, looked up)": "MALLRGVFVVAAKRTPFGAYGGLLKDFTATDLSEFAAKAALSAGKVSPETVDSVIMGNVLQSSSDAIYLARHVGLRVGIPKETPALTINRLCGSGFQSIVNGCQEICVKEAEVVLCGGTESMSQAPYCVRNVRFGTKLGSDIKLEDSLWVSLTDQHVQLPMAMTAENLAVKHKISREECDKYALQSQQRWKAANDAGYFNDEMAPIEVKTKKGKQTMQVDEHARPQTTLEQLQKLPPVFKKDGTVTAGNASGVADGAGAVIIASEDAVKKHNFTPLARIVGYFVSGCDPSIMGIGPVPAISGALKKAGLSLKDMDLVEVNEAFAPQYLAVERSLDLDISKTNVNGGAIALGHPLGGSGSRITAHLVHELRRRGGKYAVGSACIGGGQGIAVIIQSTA"}, "[12]": {"biological_target": "ACAD9_Q9H845_271_GSNTCEVHFENTK (UniProt Q9H845)", "sequence (Q9H845 whole entry, looked up)": "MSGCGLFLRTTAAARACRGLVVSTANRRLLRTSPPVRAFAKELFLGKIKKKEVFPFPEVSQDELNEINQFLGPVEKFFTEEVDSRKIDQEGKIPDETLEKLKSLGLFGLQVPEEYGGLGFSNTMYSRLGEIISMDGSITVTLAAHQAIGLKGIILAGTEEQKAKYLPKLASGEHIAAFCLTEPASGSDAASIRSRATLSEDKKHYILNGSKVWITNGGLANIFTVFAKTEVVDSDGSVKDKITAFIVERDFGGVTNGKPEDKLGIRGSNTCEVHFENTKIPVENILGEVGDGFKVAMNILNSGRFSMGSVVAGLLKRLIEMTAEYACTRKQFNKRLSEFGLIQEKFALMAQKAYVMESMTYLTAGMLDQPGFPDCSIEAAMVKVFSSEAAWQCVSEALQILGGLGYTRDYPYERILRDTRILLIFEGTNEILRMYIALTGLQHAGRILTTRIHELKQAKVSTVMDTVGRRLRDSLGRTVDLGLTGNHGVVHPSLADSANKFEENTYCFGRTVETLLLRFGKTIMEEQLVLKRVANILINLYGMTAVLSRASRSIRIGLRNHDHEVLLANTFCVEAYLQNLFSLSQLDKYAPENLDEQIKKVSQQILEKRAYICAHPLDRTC"}, "[13]": {"biological_target": "ACADS_P16219_109_GCASTGVIMSVNNSLYLGPILK (UniProt P16219)"}, "[14]": {"biological_target": "ACADVL_P49748_237_TSAVPSPCGK (UniProt P49748)"}, "[15]": {"biological_target": "ACADVL_P49748_477_LFVALQGCMDK (UniProt P49748)"}, "[16]": {"biological_target": "ACADVL_P49748_603_MLCDTWCIEAAAR (UniProt P49748)"}, "[17]": {"biological_target": "ACAP2_Q15057_329_FCFEVVSPTK (UniProt Q15057)"}, "[18]": {"biological_target": "ACAP2_Q15057_691_GPLHHATVLGHTGQVCLFLK (UniProt Q15057)"}, "[19]": {"biological_target": "ACAT1_P24752_196_IHMGSCAENTAK (UniProt P24752)", "sequence (P24752 whole entry, looked up)": "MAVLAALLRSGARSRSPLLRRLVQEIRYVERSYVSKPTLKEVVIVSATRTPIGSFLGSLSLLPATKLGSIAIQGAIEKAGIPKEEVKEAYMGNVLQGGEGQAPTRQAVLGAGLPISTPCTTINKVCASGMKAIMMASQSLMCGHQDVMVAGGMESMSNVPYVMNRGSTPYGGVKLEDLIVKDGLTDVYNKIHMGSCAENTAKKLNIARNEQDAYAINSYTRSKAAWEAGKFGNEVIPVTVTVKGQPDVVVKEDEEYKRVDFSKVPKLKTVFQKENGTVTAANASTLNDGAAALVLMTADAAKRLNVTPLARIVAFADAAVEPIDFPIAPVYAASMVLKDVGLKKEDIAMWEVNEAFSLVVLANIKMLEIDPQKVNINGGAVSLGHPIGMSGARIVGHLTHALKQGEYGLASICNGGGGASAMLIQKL"}, "[20]": {"biological_target": "ACAT1_P24752_413_QGEYGLASICNGGGGASAMLIQK (UniProt P24752)", "sequence (P24752 whole entry, looked up)": "as the sequence (P24752 whole entry, looked up) above"}, "[21]": {"biological_target": "ACAT2_Q9BWD1_360_VNIEGGAIALGHPLGASGCR (UniProt Q9BWD1)", "sequence (Q9BWD1 whole entry, looked up)": "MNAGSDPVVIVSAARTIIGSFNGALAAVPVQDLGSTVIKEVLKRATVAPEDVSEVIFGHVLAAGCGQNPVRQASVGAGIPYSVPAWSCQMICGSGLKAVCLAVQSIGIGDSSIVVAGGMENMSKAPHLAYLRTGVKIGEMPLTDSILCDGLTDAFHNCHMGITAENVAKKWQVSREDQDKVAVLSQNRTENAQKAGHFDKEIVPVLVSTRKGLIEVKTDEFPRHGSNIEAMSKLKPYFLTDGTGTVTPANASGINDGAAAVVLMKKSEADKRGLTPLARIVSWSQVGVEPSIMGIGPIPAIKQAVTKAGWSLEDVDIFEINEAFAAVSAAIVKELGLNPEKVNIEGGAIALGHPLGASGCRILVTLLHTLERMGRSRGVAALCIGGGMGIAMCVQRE"}, "[22]": {"biological_target": "ACLY_P53396_633_GVTIIGPATVGGIKPGCFK (UniProt P53396)"}, "[23]": {"biological_target": "ACO2_Q99798_451_DLGGIVLANACGPCIGQWDRK (UniProt Q99798)", "sequence (Q99798 whole entry, looked up)": "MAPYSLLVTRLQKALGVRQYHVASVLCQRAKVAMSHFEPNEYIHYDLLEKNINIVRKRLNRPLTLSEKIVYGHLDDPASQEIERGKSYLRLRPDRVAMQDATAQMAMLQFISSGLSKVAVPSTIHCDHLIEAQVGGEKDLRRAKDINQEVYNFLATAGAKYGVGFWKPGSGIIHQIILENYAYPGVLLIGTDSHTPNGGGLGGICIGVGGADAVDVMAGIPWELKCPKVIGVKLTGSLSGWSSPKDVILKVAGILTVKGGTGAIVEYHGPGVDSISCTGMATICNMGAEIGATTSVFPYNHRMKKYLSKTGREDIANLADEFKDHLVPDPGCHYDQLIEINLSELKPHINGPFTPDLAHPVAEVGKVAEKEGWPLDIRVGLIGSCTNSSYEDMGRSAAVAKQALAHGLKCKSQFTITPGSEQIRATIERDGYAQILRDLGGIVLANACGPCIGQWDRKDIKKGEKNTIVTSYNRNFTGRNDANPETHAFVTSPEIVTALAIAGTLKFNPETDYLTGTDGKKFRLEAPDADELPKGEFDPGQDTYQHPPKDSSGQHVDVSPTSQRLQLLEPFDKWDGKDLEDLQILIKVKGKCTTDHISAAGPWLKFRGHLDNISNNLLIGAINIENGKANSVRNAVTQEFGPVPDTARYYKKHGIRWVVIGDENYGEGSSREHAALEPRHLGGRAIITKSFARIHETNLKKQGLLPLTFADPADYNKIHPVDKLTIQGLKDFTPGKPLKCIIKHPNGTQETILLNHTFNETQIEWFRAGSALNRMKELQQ"}},
  "note": "Of roughly 21,000 targets only a part is listed; those with the largest changes were picked by preference.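 Note: competitive profiling in live THP-1 cells: cysteine peptides tagged with an iodoacetamide desthiobiotin (IA-DTB) probe, intensity after compound treatment relative to DMSO-treated cells.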",
  "data": [
    {"smiles": "Cc1cc(C(=O)N2CCCN(C(=O)CCl)CC2)ccc1-c1ccccc1", "note": "[compound 10]", "values": [
      {"measurement": "probe-labelled cysteine peptide fold change", "setting": "[1]; 10 µM", "result": -0.667},
      {"measurement": "probe-labelled cysteine peptide fold change", "setting": "[1]; 50 µM", "result": -1.16},
      {"measurement": "probe-labelled cysteine peptide fold change", "setting": "[2]; 10 µM", "result": -0.0352},
      {"measurement": "probe-labelled cysteine peptide fold change", "setting": "[2]; 50 µM", "result": -0.104},
      {"measurement": "probe-labelled cysteine peptide fold change", "setting": "[3]; 10 µM", "result": -0.245},
      {"measurement": "probe-labelled cysteine peptide fold change", "setting": "[3]; 50 µM", "result": -0.823},
      {"measurement": "probe-labelled cysteine peptide fold change", "setting": "[4]; 10 µM", "result": 0.35},
      {"measurement": "probe-labelled cysteine peptide fold change", "setting": "[4]; 50 µM", "result": 0.325},
      {"measurement": "probe-labelled cysteine peptide fold change", "setting": "[5]; 10 µM", "result": 0.0491},
      {"measurement": "probe-labelled cysteine peptide fold change", "setting": "[5]; 50 µM", "result": 0.0493},
      {"measurement": "probe-labelled cysteine peptide fold change", "setting": "[6]; 10 µM", "result": 0.0269},
      {"measurement": "probe-labelled cysteine peptide fold change", "setting": "[6]; 50 µM", "result": -0.0455},
      {"measurement": "probe-labelled cysteine peptide fold change", "setting": "[7]; 10 µM", "result": -0.497},
      {"measurement": "probe-labelled cysteine peptide fold change", "setting": "[7]; 50 µM", "result": -1.15},
      {"measurement": "probe-labelled cysteine peptide fold change", "setting": "[8]; 10 µM", "result": 0.198},
      {"measurement": "probe-labelled cysteine peptide fold change", "setting": "[8]; 50 µM", "result": 0.147},
      {"measurement": "probe-labelled cysteine peptide fold change", "setting": "[9]; 10 µM", "result": -0.136},
      {"measurement": "probe-labelled cysteine peptide fold change", "setting": "[9]; 50 µM", "result": -0.197},
      {"measurement": "probe-labelled cysteine peptide fold change", "setting": "[10]; 10 µM", "result": -0.114},
      {"measurement": "probe-labelled cysteine peptide fold change", "setting": "[10]; 50 µM", "result": 0.0101},
      {"measurement": "probe-labelled cysteine peptide fold change", "setting": "[11]; 10 µM", "result": -0.0523},
      {"measurement": "probe-labelled cysteine peptide fold change", "setting": "[11]; 50 µM", "result": 0.00696},
      {"measurement": "probe-labelled cysteine peptide fold change", "setting": "[12]; 10 µM", "result": 0.0883},
      {"measurement": "probe-labelled cysteine peptide fold change", "setting": "[12]; 50 µM", "result": 0.106},
      {"measurement": "probe-labelled cysteine peptide fold change", "setting": "[13]; 10 µM", "result": 0.363},
      {"measurement": "probe-labelled cysteine peptide fold change", "setting": "[13]; 50 µM", "result": 0.27},
      {"measurement": "probe-labelled cysteine peptide fold change", "setting": "[14]; 10 µM", "result": -0.143},
      {"measurement": "probe-labelled cysteine peptide fold change", "setting": "[14]; 50 µM", "result": -0.259},
      {"measurement": "probe-labelled cysteine peptide fold change", "setting": "[15]; 10 µM", "result": -0.223},
      {"measurement": "probe-labelled cysteine peptide fold change", "setting": "[15]; 50 µM", "result": 0.311},
      {"measurement": "probe-labelled cysteine peptide fold change", "setting": "[16]; 10 µM", "result": -0.105},
      {"measurement": "probe-labelled cysteine peptide fold change", "setting": "[16]; 50 µM", "result": -0.188},
      {"measurement": "probe-labelled cysteine peptide fold change", "setting": "[17]; 10 µM", "result": 0.23},
      {"measurement": "probe-labelled cysteine peptide fold change", "setting": "[17]; 50 µM", "result": 0.177},
      {"measurement": "probe-labelled cysteine peptide fold change", "setting": "[18]; 10 µM", "result": -0.107},
      {"measurement": "probe-labelled cysteine peptide fold change", "setting": "[18]; 50 µM", "result": -1.08},
      {"measurement": "probe-labelled cysteine peptide fold change", "setting": "[19]; 10 µM", "result": -0.282},
      {"measurement": "probe-labelled cysteine peptide fold change", "setting": "[19]; 50 µM", "result": -1.22},
      {"measurement": "probe-labelled cysteine peptide fold change", "setting": "[20]; 10 µM", "result": -0.164},
      {"measurement": "probe-labelled cysteine peptide fold change", "setting": "[20]; 50 µM", "result": -1.09},
      {"measurement": "probe-labelled cysteine peptide fold change", "setting": "[21]; 10 µM", "result": 0.232},
      {"measurement": "probe-labelled cysteine peptide fold change", "setting": "[21]; 50 µM", "result": 0.226},
      {"measurement": "probe-labelled cysteine peptide fold change", "setting": "[22]; 10 µM", "result": -0.00834},
      {"measurement": "probe-labelled cysteine peptide fold change", "setting": "[22]; 50 µM", "result": 0.0362},
      {"measurement": "probe-labelled cysteine peptide fold change", "setting": "[23]; 10 µM", "result": -0.125},
      {"measurement": "probe-labelled cysteine peptide fold change", "setting": "[23]; 50 µM", "result": -0.398}
    ]}
  ]
}
